# Assay results from the supplement of paper PMC4466236.
# Over roughly 33,000 sequences, “E-score (dimensionless, -0.5 to 0.5)” has its median near -0.058; the highest 2% begin near 0.35. What follows is part of a selection rich in the highest values, with near analogues and random picks from the rest.
# System: MvaT
# Experiment: PBM 8-mer E-score (mean of HK and ME arrays) (E-score (dimensionless, -0.5 to 0.5)); higher = stronger relative binding preference
# Protocol: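 Protein binding microarray: GST-tagged full-length MvaT (P. aeruginosa PAO1) bound to two universal double-stranded 60-mer arrays (ME and HK), each with a constant 25-mer primer and a variable 35-mer region covering all 8-mers. The 8-mer E-score (rank-based, range -0.5 to 0.5, >0.45 = specific binding) is the mean of the two arrays.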
row,Sequence,PBM 8-mer E-score
1,AGCGTCAT,-0.205
2,CTTTGAAA,0.141
3,AAGAGCTT,-0.115
4,AAAAGTGA,0.0292
5,CTATGTTA,0.278
6,CAGGTGTC,-0.277
7,AGCGCGCG,-0.184
8,GGTTGATA,0.124
9,GCCCGACC,-0.267
10,ATAAAATG,0.249
11,ACACATTA,0.355
12,GTATATGA,0.245
13,ACATAATC,0.222
14,GTAAATGA,0.222
15,GCAGCTAA,0.0363
16,AATTAAAT,0.452
17,ACACTAAT,0.345
18,AATAAGAT,0.356
19,CGGGTTCC,-0.15
20,GGTGCGCA,-0.0657
21,AGGGGGTG,-0.316
22,AGTTACTG,0.282

row,Sequence,PBM 8-mer E-score
1,GTATATCA,0.237
2,CTATATCA,0.16
3,TAGCATCA,0.0156
4,AGGCACCT,-0.217
5,GTTTCACA,-0.00657
6,GTTTTCAA,0.148
7,AAATTGTC,0.22
8,ACTTATTC,0.229
9,AATACACA,0.151
10,TAATATAA,0.463
11,GTATAGAA,0.0668
12,TAATATCA,0.421
13,ATATGCCA,0.181
14,CCAATGAA,-0.1
15,GAATATGA,0.19
16,CGAGTATA,0.195
17,AAATTAAT,0.426
18,AATATCAC,0.407
19,GAAATTAA,0.331
20,AAGTTCAA,0.398
21,TGATAAAA,0.258
22,CGTAATAG,0.173

row,Sequence,PBM 8-mer E-score
1,AATATGCA,0.264
2,AAAGAGTC,0.0357
3,GAAGCAAC,-0.0872
4,AGTTATGA,0.319
5,GGACTTTA,-0.06
6,ATGGCCAG,-0.256
7,AATCGTGG,-0.0233
8,TAAAATCA,0.198
9,GCTAATTA,0.352
10,ACCAGACG,-0.141
11,GTATTTCA,0.223
12,AAATAACA,0.336
13,ACTATATC,0.268
14,CAAAATAA,0.343
15,ATCTGCTA,0.109
16,GACCTTGA,-0.138
17,TAACAGGA,0.223
18,TGAAATAA,0.314
19,TATCTGAA,0.238
20,AATACAAA,0.357
21,AGCCAACA,0.0763
22,ATGTATTC,0.152

row,Sequence,PBM 8-mer E-score
1,GAATTAGA,0.106
2,ACTATTAA,0.411
3,CAGCAAAC,0.014
4,CTTATAAG,0.394
5,AGAACTTG,0.214
6,CAAGCCTG,-0.209
7,ACACATAA,0.273
8,ATTTCTGC,0.125
9,CAGGCAGG,-0.314
10,TCTTTAAA,0.227
11,TAATTAAA,0.447
12,CAAAAATA,0.287
13,CGATATAA,0.395
14,AAACTTTG,0.317
15,CATACTAG,0.203
16,AAGGAATG,0.0374
17,AAATTACG,0.256
18,GTGAACCA,-0.139
19,CAAGTAGA,0.141
20,CTTTATCA,0.182
21,GACGTTGC,-0.0956
